Experimental data reported in PubChem BioAssay AID1159580 (chemical genetic matrix, 2015).
Where “and” joins values, the source holds several entries; their conditions need not be identical. Equal entries are not always repeated. Among all 5,500 compounds or so, about 2,000 (36%) were called active. Roughly 18% stayed inconclusive and do not appear here. Rule as the data show it: active = normalized growth mostly below about 0.91 (no sharp cut-off); inconclusive = no clear call, values can overlap the other calls; inactive = mostly above about 0.92. The list shows a part of the results.

Experiment: chemical genetic growth profiling, strain panel (AID 1159580);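 also: tested at 20 µM; growth read once vehicle control cultures reached saturation at 30 °C; 1 = growth at the plate median or of vehicle wells; lower values mean less growth of the strain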
Details: S. cerevisiae deletion strains, growth OD

Measured: normalized growth

NCC(O)CC(=O)O (centres undefined)
inactive: locus YAL021C, strain ccr4, active compounds read low 1.01 | locus YAL026C, strain drs2, active compounds read low 0.967 | locus YAL030W, strain snc1, active compounds read low 0.98 | locus YBL061C, strain skt5, active compounds read low 0.986 | locus YBR009C, strain hhf1, active compounds read low 0.962 | locus YBR021W, strain FUR4, active compounds read low 0.999 | locus YBR023C, strain chs3, active compounds read low 0.994 | locus YBR171W, strain sec66, active compounds read low 0.989 | locus YBR229C, strain ROT2, active compounds read low 1.01 | locus YBR231C, strain swc5, active compounds read low 0.995 | locus YBR279W, strain paf1, active compounds read low 0.991 | locus YCL011C, strain gbp2, active compounds read low 0.966 | locus YCL016C, strain dcc1, active compounds read low 0.994 | locus YCL029C, strain bik1, active compounds read low 0.992 | locus YCL061C, strain MRC1, active compounds read low 0.995 | locus YCL069W, strain vba3, active compounds read low 0.984 | locus YCR088W, strain abp1, active compounds read low 0.977 | locus YDL005C, strain med2, active compounds read low 0.969 | locus YDL035C, strain GPR1, active compounds read low 1.01 | locus YDL040C, strain nat1, active compounds read low 0.991 | locus YDL074C, strain BRE1, active compounds read low 1.01 | locus YDL101C, strain DUN1, active compounds read low 1.01 | locus YDL134C, strain PPH21, active compounds read low 1.01 | locus YDL185W, strain tfp1, active compounds read low 0.994 | locus YDL192W, strain arf1, active compounds read low 0.997 | locus YDR001C, strain nth1, active compounds read low 0.977 | locus YDR069C, strain doa4, active compounds read low 1.04 | locus YDR101C, strain arx1, active compounds read low 1.02 | locus YDR137W, strain rgp1, active compounds read low 0.988 | locus YDR159W, strain sac3, active compounds read low 0.968 | locus YDR162C, strain NBP2, active compounds read low 1.02 | locus YDR195W, strain ref2 0.951 | locus YDR297W, strain sur2, active compounds read low 0.986 | locus YDR318W, strain mcm21, active compounds read low 1.01 | locus YDR334W, strain swr1, active compounds read low 0.975 | locus YDR335W, strain msn5, active compounds read low 0.988 | locus YDR388W, active compounds read low 0.999 | locus YDR392W, strain spt3, active compounds read low 0.892 | locus YDR502C, strain sam2, active compounds read low 0.991 | locus YEL003W, strain gim4, active compounds read low 0.964 | locus YEL037C, strain rad23, active compounds read low 0.977 | locus YEL061C, strain CIN8 (second series), active compounds read low 0.966 | locus YEL061C, strain CIN8, active compounds read low 1.01 | locus YER015W, strain faa2, active compounds read low 0.986 | locus YER016W, strain bim1, active compounds read low 0.983 | locus YER110C, active compounds read low 1 | locus YER111C, strain swi4, active compounds read low 0.974 | locus YER155C, strain BEM2 (second series), active compounds read low 0.997 | locus YER155C, strain BEM2, active compounds read low 1.01 | locus YER167W, strain BCK2, active compounds read low 1.01 | locus YFR010W, strain ubp6, active compounds read low 0.973 | locus YGL078C, strain dbp3, active compounds read low 0.994 | locus YGL086W, strain mad1, active compounds read low 1 | locus YGL167C, strain pmr1, active compounds read low 0.957 | locus YGL173C, strain kem1, active compounds read low 0.984 | locus YGL227W, strain vid30, active compounds read low 0.955 | locus YGL240W, strain doc1, active compounds read low 0.989 | locus YGL248W, strain PDE1, active compounds read low 1.01 | locus YGL253W, strain hxk2, active compounds read low 0.989 | locus YGR078C, strain PAC10, active compounds read low 1.01 | locus YGR135W, strain pre9, active compounds read low 1 | locus YGR252W, strain gcn5, active compounds read low 0.982 | locus YHR013C, strain ard1, active compounds read low 0.964 | locus YHR027C, strain rpn1, active compounds read low 0.997 | locus YHR030C, strain SLT2, active compounds read low 1.01 | locus YHR079C, strain IRE1 (second series), active compounds read low 1 | locus YHR079C, strain IRE1, active compounds read low 1.03 | locus YHR094C, strain hxt1, active compounds read low 0.988 | locus YHR129C, strain ARP1, active compounds read low 1.01 | locus YHR142W, strain chs7, active compounds read low 1.02 | locus YHR200W, strain rpn10, active compounds read low 0.999 | locus YIL066C, strain RNR3, active compounds read low 1.02 | locus YIL073C, strain SPO22, active compounds read low 1.03 | locus YIL125W, strain kgd1, active compounds read low 1.01 | locus YIR030C, strain dcg1, active compounds read low 1 | locus YJL092W, strain hpr5, active compounds read low 0.99 | locus YJL095W, strain BCK1 (second series), active compounds read low 1.01 | locus YJL095W, strain BCK1, active compounds read low 1.01 and 1.02 | locus YJL115W, strain asf1, active compounds read low 0.981 | locus YJL129C, strain trk1, active compounds read low 0.991 | locus YJL134W, strain LCB3, active compounds read low 1.01 | locus YJL154C, strain vps35, active compounds read low 0.981 | locus YJL164C, strain tpk1, active compounds read low 1.06 | locus YJL166W, strain qcr8, active compounds read low 1.02 | locus YJL168C, strain set2, active compounds read low 0.997 | locus YJL187C, strain SWE1 (second series), active compounds read low 1.02 | locus YJL187C, strain SWE1, active compounds read low 0.994 | locus YJR043C, strain POL32, active compounds read low 1.02 | locus YJR066W, strain TOR1, active compounds read low 0.924
